Screens (PubChem)
The entries come from a sample that favours hits as a whole.
Pf Dd2 growth: Plasmodium falciparum Dd2 growth inhibition; 120,000 tested, 4.3% active; Potency, µM (highest dose often 28.9 µM), without a hit: at the highest dose activity, negative = inhibition, most hits filed as inhibitors; P. falciparum Dd2 growth, SYBR Green, 72 h; AID 1347417; active means well fitted inhibition curve with a large enough effect;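 further: plate controls were DMSO vehicle for no effect and reference drug for full effect; nearly all actives have a fitted effect of over 65% in size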
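Infected erythrocytes (Dd2, 0.3% parasitemia, 2.5% hematocrit final) are added to compound in RPMI-1640/Albumax II medium, grown 72 h at 37C in low oxygen, then lysed with saponin/Triton-X containing SYBR Green and read by fluorescence.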
* marks the source's active call; other numbers are inactive results; [ ] = remark or other dose. Potency means the concentration at half of the fitted maximal effect.

Screening CN(C)c1cccc(Oc2nnnn2[C@H]2CO[C@H]3[C@@H]2OC[C@@H]3NC(=S)Nc2cccc(C#N)c2)c1 returned Pf Dd2 growth inactive.
`CC(=O)NCCNC(=O)[C@@H]1Cc2cn(Cc3cc(C)on3)c3cccc(c23)[C@H](CC(C)C)N1` gave Pf Dd2 growth inactive.
`Cc1cc(N2CCCCC2)nc2ccc(NC(=O)CCC(=O)N3CCN(c4cccc(Cl)c4)CC3)cc12` gave Pf Dd2 growth 11.2µM*.
For COCC1CN(Cc2c[nH]c3ccccc23)CC12CCNCC2 (configuration not stated) the results were Pf Dd2 growth 6.5%.
Screening O=C(C1CCCC1)N1CC2(CCN(Cc3cccnc3)CC2)Cc2ccccc21 returned Pf Dd2 growth 10µM*.
`Cc1ccccc1C(=O)Nc1ccc([C@H]2OCC(=O)N(Cc3ccncc3)[C@@H]2CO)cc1` gave Pf Dd2 growth 16.5%[44.1 µM].
`COc1ccc(Cl)cc1NC(=O)CCC1CCCN(S(=O)(=O)C2CC2)C1` (configuration not stated) gave Pf Dd2 growth -27.5%.
CCc1ccc(CNC(=O)CCC2CCN(C(=O)c3ccccc3)CC2)cc1 was read as Pf Dd2 growth inactive.
O=C1NCc2ccccc2CC12CCCN(Cc1cc(F)ccc1O)C2 (configuration not stated) was read as Pf Dd2 growth 8.91µM*.
`COc1cccc(C(=O)Nc2ccc(S(=O)(=O)N(Cc3ccccc3)c3ccccc3)cc2)c1` gave Pf Dd2 growth 47.9%.
For O=C(NC1CC1)c1nc(-c2cccc(C(F)(F)F)c2)c2ccccn12 the results were Pf Dd2 growth -19.3%.
Screening c1cc(-c2ccnc3nc(C4CCCCC4)nn23)ccn1 returned Pf Dd2 growth -15.8%.
For c1cncc(COc2cc3c(cn2)NCCN(CC2CCCCC2)C3)c1 the results were Pf Dd2 growth -14.9%[44.1 µM].
For COc1ccc(-c2nc(C)nc3c2CCN(Cc2cncs2)CC3)cc1 the results were Pf Dd2 growth inactive.
Cc1cc(C(=O)N2CCOCC2)c2c(C3CCCN3)noc2n1 (configuration not stated) was read as Pf Dd2 growth 9.1%.
`CCOc1ccc(Nc2c(S(=O)(=O)c3ccc(C)cc3)cnc3ccc(OC)cc23)cc1` gave Pf Dd2 growth inactive.
O=C(NCCCc1ccccc1)C1CN(c2ccc(Cl)cc2)C(=O)N1 (configuration not stated) was read as Pf Dd2 growth -6.5%.
`CCOC(=O)c1cc(-c2ccc(C)cc2)n(CC(=O)Nc2cc(C)ccc2C)c1C` gave Pf Dd2 growth 2.6%.
Screening O=C(c1cnccn1)N1CCC(c2nc(C3CCOCC3)no2)CC1 returned Pf Dd2 growth 28.2%.
For CCCc1ccc(S(=O)(=O)N2CCC(c3c[nH]c4c(C)cccc34)CC2)cc1 the results were Pf Dd2 growth -24.5%.
For COC(=O)c1ccc2nc(C[C@@H]3C[C@@H](C(C)C)[C@H](CNC(=O)c4cccnc4)C=C3C)[nH]c2c1 the results were Pf Dd2 growth 7.94µM*.
Screening Cc1nc([C@@H]2CN(C(=O)c3ccc(Cn4ccnc4)o3)C[C@H]2C(N)=O)n[nH]1 returned Pf Dd2 growth 6.0%.
C[S+](=O)([O-])c1ccc(-c2nc(C(=O)NCc3cccnc3)n3ccccc23)cc1 was read as Pf Dd2 growth -13.9%.
Cc1nn(C)cc1NC(=O)CN1CCC(=O)N(CC2CC2)C(C(C)C)C1 (configuration not stated) was read as Pf Dd2 growth 18.0%.
`CCCCN(C)CCNC(=O)c1cc(-c2cccnc2)nc2ccc(S(=O)(=O)N3CCC(C)CC3)cc12` gave Pf Dd2 growth 5.01µM*.
CCn1ncc(CN2CCCN(Cc3ccncc3)C(c3ccccc3)CC(=O)NCC2)c1C (configuration not stated) was read as Pf Dd2 growth -4.2%.
Screening COc1ccc(N2CCN(C(=O)c3cc(S(=O)(=O)N4CCCCCC4)cn3C)CC2)cc1 returned Pf Dd2 growth -20.2%.
`O=C(NC[C@H]1OC[C@@H](NCc2cnc[nH]2)[C@@H]1O)c1cccs1` gave Pf Dd2 growth -10.2%[44.1 µM].
CCOc1cc(C2CC(=O)Nc3c2c(C)nn3-c2nc(C)cc(C)n2)ccc1O (configuration not stated) was read as Pf Dd2 growth -28.2%.
Screening COc1cc(SC)ccc1C(=O)N[C@H]1C[C@H]2C(=O)Nc3ccc(-c4ccc5c(c4)OCO5)cc3C(=O)N2C1 returned Pf Dd2 growth -19.9%.
`CCNC(=O)[C@@H]1C[C@H](N)CN1C(=O)c1cnc(-c2cccnc2)nc1C` gave Pf Dd2 growth -5.9%.
O=C(NCc1cccs1)c1ccc(Cn2c(SCc3cccc(F)c3)nc3cccnc32)cc1 was read as Pf Dd2 growth -4.9%.
`C=CCNC(=O)C[C@@H]1CCN(S(=O)(=O)c2ccccc2)C[C@@H]1CC` gave Pf Dd2 growth 11.1%[44.1 µM].
Screening COc1ccc(-c2noc(-c3cccn3CC(=O)Nc3cccc(Cl)c3)n2)cc1F returned Pf Dd2 growth 2.51µM*.
For CC(C)c1cccc(NC(=O)c2ccc3c(c2)N(C)C2CCCCN2C3=O)c1 (configuration not stated) the results were Pf Dd2 growth -9.4%.
